The nature of assay [1]: qHTS assay to identify small molecule antagonists of the estrogen related receptor (ERR) signaling pathway from Tox21 library - cell viability counter screen (AID 1224834). Note: nearly all actives have a fitted effect of over 30% in size. The essentials: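 Fluorescence from CellTiter-Fluor gives the viability read-out, taken 30 min after reagent addition. Before that, ERR cells seeded 6 h earlier were incubated with compounds for 17.5 h at 37 C.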
A general note: Quantitative high-throughput screening tests each substance at several concentrations.

Assay [2] concerns the target Luciferin 4-monooxygenase (Photinus pyralis) (UniProt P08659). The assay is described as follows: qHTS assay to identify small molecule inhibitors of firefly luciferase (AID 1224835). Note: nearly all actives have a fitted effect of over 25% in size. Note: potency is the fitted concentration of half-maximal effect. The essentials:
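Quantitative HTS format; KM concentrations of both substrates. Purified P. pyralis FLuc activity quantified from luminescence images.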

Assay [3] is described as follows: qHTS assay to identify small molecule antagonists of the constitutive androstane receptor (CAR) signaling pathway - cell viability counter screen (AID 1224837). Note: nearly all actives have a fitted effect of over 45% in size. The essentials:
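HepG2-CYP2B6-hCAR cells, 2500/well, 4 hr pre-incubation; compound titration, 15 conc.; CITCO 50 nM final; 23 hr, 37 C/5% CO2; CellTiter-Fluor, fluorescence intensity.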

Assay [4] deals with Nuclear receptor subfamily 1 group I member 3 (Homo sapiens) (UniProt Q14994). Briefly: qHTS assay to identify small molecule antagonists of the constitutive androstane receptor (CAR) signaling pathway (AID 1224838).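 Note: HepG2 cells stably expressing hCAR with CYP2B6 luciferase reporter stimulated by CITCO; nearly all actives have a fitted effect of over 40% in size.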 Put shortly: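 HepG2-CYP2B6-hCAR cells; 4 h pre-incubation; cpd (15 conc) + CITCO 50 nM final; 24 h, 37 C/5% CO2; ONE-Glo, luminescence.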
Nuclear receptor subfamily 1 group I member 3 (Homo sapiens), sequence (Q14994 whole entry, looked up): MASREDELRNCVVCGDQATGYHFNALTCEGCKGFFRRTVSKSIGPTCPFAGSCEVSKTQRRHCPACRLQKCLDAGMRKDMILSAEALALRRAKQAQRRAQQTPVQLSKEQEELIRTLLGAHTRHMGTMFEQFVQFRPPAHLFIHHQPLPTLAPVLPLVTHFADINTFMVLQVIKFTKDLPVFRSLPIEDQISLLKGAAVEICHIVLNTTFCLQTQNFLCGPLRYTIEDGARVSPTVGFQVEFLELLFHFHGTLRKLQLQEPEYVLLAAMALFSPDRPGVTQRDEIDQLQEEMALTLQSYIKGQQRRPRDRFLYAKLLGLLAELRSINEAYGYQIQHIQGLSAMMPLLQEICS
For assay [5] the target is unchanged. The assay is described as follows: qHTS assay to identify small molecule agonists of the constitutive androstane receptor (CAR) signaling pathway (AID 1224839).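 Note: HepG2 cells stably carrying human CAR and a CYP2B6 luciferase reporter; nearly all actives have a fitted effect of over 15% in size.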 Put shortly:
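Luminescent ONE-Glo read-out after 24 hr, 37 C exposure of double-stable HepG2-CYP2B6-hCAR reporter cells to a 15-point compound series, in the presence of 0.75 uM PK11195 (final).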

A short description of assay [6]: qHTS assay to identify small molecule antagonists of the estrogen related receptor signaling pathway with the pleiotropic PPARgamma coactivator (PGC) from Tox21 10K library - cell viability counter screen (AID 1224840; active = well fitted cell-killing curve with a large enough effect in the repeat runs, not every such curve was filed as active; note: nearly all actives have a fitted effect of over 40% in size). Put shortly:
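PGC/ERR cells, 2,000/well; 6 h pre-incubation 37 C/5% CO2; cpd in DMSO via pin tool; 17.5 h 37 C; CellTiter-Fluor, 30 min; fluorescence.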

In assay [7] the target is Thyrotropin receptor (Homo sapiens) (UniProt P16473). The assay is described as follows: qHTS assay to identify small molecule agonists of the thyroid stimulating hormone receptor (TSHR) signaling pathway (AID 1224843; calls by dose curve; note: nearly all actives have a fitted effect of over 45% in size). Put shortly:
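TSHR-expressing HEK293 cells (800 per well) were exposed to compounds for 30 min at room temperature. cAMP was then detected by HTRF competition with cAMP-d2 and anti-cAMP cryptate, read after 1 h at room temperature. Fifteen concentrations, triplicate.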

Assay [8] in a line: qHTS assay to identify small molecule agonists of the hypoxia (HIF-1) signaling pathway - cell viability counter screen (AID 1224844; calls by dose curve; note: nearly all actives have a fitted effect of over 50% in size). The essentials:
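ME-180 HRE-bla cells, 2,000/well, 0.5% dialyzed FBS; 5 hr settle, 17 hr compound at 37C/5% CO2; CCF4-AM reporter read first, then CellTiter-Glo luminescence after 30 min RT.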

Assay [9] is described as follows: qHTS assay to identify small molecule agonists of H2AX (AID 1224845; active = well fitted activation curve with a large enough effect in the signal ratio in the repeat runs, not every such curve was filed as active; the % refers to the signal ratio). The essentials: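 Wild-type CHO-K1 cells plated overnight, then exposed 3 hr at 37C to compounds at 15 concentrations (0.76% DMSO). Lysed, then HTRF anti-pH2AX(S139)-cryptate/anti-H2AX-d2 detection after 24 hr at room temperature; emissions 665 and 620 nm.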
Assay [10] is described as follows: qHTS assay to identify small molecule agonists of the hypoxia (HIF-1) signaling pathway (AID 1224846; active = well fitted activation curve with a large enough effect in the signal ratio in the repeat runs, not every such curve was filed as active; the % refers to the signal ratio). The essentials: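 Cell line: CellSensor HRE-bla ME-180; 2,000 cells/well; 0.5% dialyzed FBS; 5 h preincubation; DMSO compound pin transfer; 17 h, 37C, 5% CO2; CCF4-AM added; bla FRET signal scored for activation.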
The nature of assay [11]: qHTS RealTime-Glo MT Cell Viability Assay in HepG2 cells - 24 hour (AID 1224867). Note: nearly all actives have a fitted effect of over 50% in size. The essentials:
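Tox21 10K library screened in qHTS format on HepG2 cells carrying RealTime-Glo reagents. Compounds were added after a 5 h preincubation, and the luminescent signal from continuous culture was measured repeatedly during 40 h treatment.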

Assay [12] in a line: qHTS RealTime-Glo MT Cell Viability Assay in HEK293 cells - 32 hour (AID 1224868). Note: top concentration of the series differs between compounds; nearly all actives have a fitted effect of over 50% in size. Put shortly: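 Luminescence generated by NanoLuc from substrate produced by living HEK293 cells served as the viability signal. Each value reflects the reading at its stated time point during continuous 40 h compound exposure at 37 C.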
Assay [13] is described as follows: A CellTox Green Cytotoxicity Assay to monitor cytotoxicity in HEK293 cells - 0 hour (AID 1224869). Note: nearly all actives have a fitted effect of over 50% in size. The essentials: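 Nonlytic real-time cytotoxicity: HEK293 + CellTox Green reagent plated, 5 h preincubation, pintool compound addition (23 nL in DMSO), 37 C for 40 h, fluorescence measured at successive time points.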
Assay [14] is described as follows: qHTS assay to identify small molecule agonists of H2AX - cell viability counter screen (AID 1224847; calls by dose curve; note: top concentration of the series differs between compounds; nearly all actives have a fitted effect of over 30% in size). Put shortly:
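Counter-screen for viability: CellTiter-Glo ATP luminescence read after 3 h compound treatment (15-point titration, 0.76% DMSO final) of CHO-K1 cells at 37C, with 30 min room-temperature reagent incubation.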

Assay [15] in a line: qHTS assay to identify small molecule antagonists of the estrogen related receptor signaling pathway with the pleiotropic PPARgamma coactivator (PGC) from Tox21 10K library (AID 1224841; call rule not given here). Put shortly: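 PGC/ERR cell line, 2,000 cells/well; 6 h pre-incubation 37 C/5% CO2; compounds (DMSO) pinned in; 18 h, 37 C; One-Glo, 30 min RT; luminescence.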
Assay [16] can be described thus: qHTS assay to identify small molecule agonists of the estrogen related receptor signaling pathway with the pleiotropic PPARgamma coactivator (PGC) from Tox21 10K library (AID 1224842). Note: nearly all actives have a fitted effect of over 15% in size. The essentials: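 PGC/ERR reporter cells (NTP line) were seeded 2,000 per well, rested 6 h at 37 C/5% CO2, then pin-dosed with compounds in DMSO for 18 h at 37 C; luciferase read by One-Glo luminescence after 30 min at room temperature.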

Assay [17] can be described thus: qHTS assay to identify small molecule antagonists of the estrogen related receptor (ERR) signaling pathway from Tox21 library (AID 1224848). Note: nearly all actives have a fitted effect of over 50% in size. Put shortly:
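Cells: ERR line, 2,000/well; 6 h preincubation 37 C/5% CO2. Cpd in DMSO via pin tool; 18 h, 37 C. ONE-Glo, 30 min RT, luminescence.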

A short description of assay [18]: qHTS assay to identify small molecule agonists of the estrogen related receptor (ERR) signaling pathway from Tox21 library (AID 1224849; calls by dose curve; note: nearly all actives have a fitted effect of over 15% in size). Particulars: ERR reporter cell line, ONE-Glo luciferase, 18 h; at 92.4 µM (top of the series) unless noted. Put shortly: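 ERR cells, 6 h pre-incubation 37 C/5% CO2; cpd in DMSO pinned; 18 h 37 C; ONE-Glo added, 30 min RT; luminescence read. Agonist mode, qHTS.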

A short description of assay [19]: qHTS assay to identify small molecule agonists of the constitutive androstane receptor (CAR) signaling pathway - cell viability counter screen (AID 1224836). Note: nearly all actives have a fitted effect of over 45% in size. Put shortly: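 Cell viability multiplexed with the CAR agonist screen: CellTiter-Fluor fluorescence after 23 hr at 37 C. HepG2-CYP2B6-hCAR cells got compounds at 15 concentrations with PK11195 at 0.75 uM final.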

A number with no mark means an inactive call. Results filed as inconclusive are left out. Activity calls are given as the source filed them. Unless noted, calls come from the whole dose curve; as a rule, active = well fitted curve in the direction sought with a large enough effect in the repeat runs; inconclusive = weak or mixed curves; inactive = no such curve, though single readings can be large; an effect the other way counts as inactive or inconclusive.

These results are taken from PubChem BioAssay (Tox21).
% is set by controls: 0 for no effect and ±100 for the full control effect.

Thyrotropin receptor (Homo sapiens), sequence (P16473 whole entry, looked up): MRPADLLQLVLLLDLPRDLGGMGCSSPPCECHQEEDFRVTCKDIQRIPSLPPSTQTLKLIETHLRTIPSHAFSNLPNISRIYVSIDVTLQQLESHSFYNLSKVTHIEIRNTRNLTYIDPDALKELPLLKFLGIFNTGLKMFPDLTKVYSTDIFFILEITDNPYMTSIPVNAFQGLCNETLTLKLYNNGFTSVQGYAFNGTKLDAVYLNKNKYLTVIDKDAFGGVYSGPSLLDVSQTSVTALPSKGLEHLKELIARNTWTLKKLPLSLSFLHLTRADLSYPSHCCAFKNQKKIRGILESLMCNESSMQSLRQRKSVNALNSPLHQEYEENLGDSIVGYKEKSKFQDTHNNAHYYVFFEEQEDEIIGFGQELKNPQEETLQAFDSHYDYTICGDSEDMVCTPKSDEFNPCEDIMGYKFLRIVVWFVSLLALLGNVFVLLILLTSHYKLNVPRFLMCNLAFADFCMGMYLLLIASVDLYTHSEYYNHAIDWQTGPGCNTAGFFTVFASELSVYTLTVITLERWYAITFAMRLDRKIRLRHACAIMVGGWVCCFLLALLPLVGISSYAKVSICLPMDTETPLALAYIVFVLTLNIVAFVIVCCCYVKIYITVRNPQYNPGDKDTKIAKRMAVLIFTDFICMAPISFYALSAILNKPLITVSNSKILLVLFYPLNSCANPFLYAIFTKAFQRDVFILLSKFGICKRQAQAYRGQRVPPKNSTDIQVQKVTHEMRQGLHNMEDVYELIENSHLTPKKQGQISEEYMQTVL
Luciferin 4-monooxygenase (Photinus pyralis), sequence (P08659 whole entry, looked up): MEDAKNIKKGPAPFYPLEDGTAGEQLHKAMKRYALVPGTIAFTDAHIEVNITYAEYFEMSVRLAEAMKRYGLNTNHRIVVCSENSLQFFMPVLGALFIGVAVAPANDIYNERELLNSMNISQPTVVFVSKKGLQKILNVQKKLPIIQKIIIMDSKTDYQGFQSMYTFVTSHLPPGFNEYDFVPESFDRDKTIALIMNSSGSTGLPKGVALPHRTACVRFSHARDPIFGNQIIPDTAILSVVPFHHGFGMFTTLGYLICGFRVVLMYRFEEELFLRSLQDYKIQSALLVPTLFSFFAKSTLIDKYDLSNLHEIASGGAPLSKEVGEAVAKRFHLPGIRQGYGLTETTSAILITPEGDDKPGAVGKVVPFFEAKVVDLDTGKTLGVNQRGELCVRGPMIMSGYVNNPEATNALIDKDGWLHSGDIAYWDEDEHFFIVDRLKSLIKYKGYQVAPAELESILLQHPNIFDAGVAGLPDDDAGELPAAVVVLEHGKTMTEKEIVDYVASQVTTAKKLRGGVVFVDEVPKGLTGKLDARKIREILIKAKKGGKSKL

Regarding `O=C(O)c1cccc(C[C@@H]2COc3ccc(OCc4nc5cc(F)ccc5s4)cc3[C@@H]2O)c1`, the Potency result in assay [1], in assay [2], in [3], in assay [4], in assay [5] and in assay [6] was “inactive” in each case. In addition, the Potency result in [7], in assay [8], in assay [9], in assay [11], in [12] and in assay [13] was “inactive” in each case. Further, the call in assay [10] was inactive.
In the case of `COc1cc(S(=O)(=O)Nc2ccccc2)c(OC)cc1N`, the Potency result in assay [1], in [2], in [3], in [4], in [6] and in assay [7] was “inactive” in each case. In addition, the Potency result in [8], in assay [14], in [12] and in assay [13] was “inactive” each time. For the same compound, the call in [10] was inactive.
`CC(C)C(=O)OCCOc1ccccc1`: the Potency entry in assay [1], in assay [2], in assay [3], in [4], in [5] and in assay [6] was “inactive” throughout. Also, the Potency entry in assay [8], in assay [9], in assay [14], in assay [11], in assay [12] and in assay [13] was “inactive” in each case. Also, in assay [10], the compound was called inactive.
Turning to `CC(=O)OCC1=C(C(=O)O)N2C(=O)[C@@H](NC(=O)CSc3ccncc3)[C@H]2SC1`, the Potency result in assay [1], in assay [2], in assay [3], in assay [4], in assay [5] and in assay [6] was “inactive” throughout. In addition, the Potency entry in assay [15], in assay [16], in assay [7], in assay [8], in assay [9] and in [14] was “inactive” each time. In addition, the Potency entry in [17], in assay [11], in [12] and in [13] was “inactive” throughout. In assay [18], the activity change, positive = activation was 0.532% [at 42.5 µM].
With `NC(=O)CCCCC(N)=O`, the Potency result in assay [1], in [2], in assay [3], in assay [4], in assay [5] and in assay [6] was “inactive” throughout. For the same compound, the Potency entry in assay [7], in assay [8], in [14], in assay [11], in assay [12] and in assay [13] was “inactive” each time. Moreover, in assay [10], the compound was called inactive.
With `O=C(O)CCCc1c[nH]c2ccccc12`, the Potency entry in [1], in assay [2], in assay [3], in assay [6], in assay [15] and in assay [16] was “inactive” throughout. For the same compound, the Potency result in [7], in [8], in [9], in assay [17], in assay [11] and in [12] was “inactive” each time. In addition, in assay [13], the Potency result is “inactive”. Besides, the compound was called inactive in [10]. Further, the activity change, positive = activation in assay [18] is 11.9%.
Turning to `O=C(Nc1ccc(C(=O)O)c(O)c1)c1ccccc1`, the Potency result in assay [1], in assay [3], in assay [4], in assay [5], in [7] and in assay [8] was “inactive” each time. In addition, the Potency entry in [9], in [14], in assay [11], in assay [12] and in [13] was “inactive” each time. In addition, the Potency in assay [2] was 27.5 µM (active). Further, the outcome in assay [10] was inactive.
As to `CCCCCCCC/C=C\CCCCCCCC(=O)OCCO`, the Potency result in assay [1], in assay [2], in assay [19], in assay [3], in [7] and in [8] was “inactive” each time. Moreover, the Potency entry in assay [14] was “inactive”. The outcome in assay [10] was inactive.
Turning to `ClC1=C(Cl)C1(Cl)Cl`, the Potency entry in assay [1], in assay [2], in assay [3], in assay [4], in assay [5] and in assay [6] was “inactive” throughout. In addition, the Potency result in assay [15], in assay [16], in assay [7], in assay [9], in assay [14] and in assay [17] was “inactive” in each case. Besides, the Potency entry in assay [11], in assay [12] and in [13] was “inactive” in each case. For the same compound, the result in [10] was inactive. The activity change, positive = activation in assay [18] is 7.16%.
